From PubChem BioAssay (Tox21)
“And” between values parts separate entries of the source, which are not always exact repeats. Equal values may be shown once. Records with an inconclusive call do not appear. Some structures have more than one record in an assay (separate samples or runs), and their calls can disagree. The source made the active and inactive calls. Calls follow the shape of the dose curve; as a rule, active = well fitted activation curve with a large enough effect in the repeat runs; inconclusive = weak or mixed curves; inactive = flat fitted curve, though single readings scatter.

Assay: A CellTox Green Cytotoxicity Assay to monitor cytotoxicity in HepG2 cells - 40 hour (AID 1224879); also: nearly all actives have a fitted effect of over 40% in size
Conditions: CellTox Green fluorescence; series mostly up to 76.8 µM; cytotoxicity increase: at the top concentration
From the text: National Center for Advancing Translational Sciences [NCATS]
NIH Chemical Genomics Center [NCGC]
U.S. Environmental Protection Agency [EPA]
National Institutes of Environmental Health Sciences [NIEHS]
National Toxicology Program [NTP]
Cell-based models are critical for drug discovery. Determining the natural cytotoxic effects resulting from test compounds is an essential research activity. A CellTox Green Cytotoxicity Assay to monitor cytotoxicity in real time of continues cell culture during 40 hours of the compound treatment was used to screen Tox21 10K library compounds in HepG2 cells. CellTox Green Cytotoxicity Assay is a nonlytic, homogeneous, biofluorescent method to measure cytotoxicity in cell culture after experimental manipulation. The assay system uses a proprietary asymmetric cyanine dye that is excluded from viable cells but preferentially stains the dead cell's DNA. […] Viable cells produce no appreciable increases in fluorescence. Therefore, the fluorescence signal produced by the binding interaction with dead cell DNA is proportional to cytotoxicity.
The mixture of HepG2 cell suspension and reagents were dispensed at 600cells/6 ul/well in 1536-well tissue culture treated black solid bottom plates using a Multidrop dispenser. After the assay plates were incubated at a 37 C/5% CO2 incubator for 5 hours, 23 nL of compounds dissolved in DMSO, positive and negative controls was transferred to the assay plate by a pintool work station. The plates were incubated at 37 C for 40 hours. The fluorescence intensity were measured at 0h, 8h, 16h, 24h, 32h and 40h time points using ViewLux plate reader during compound treatment.
% is scaled to controls: 0 for no effect and ±100 for the full control effect; potency is read from the fitted curve at half-maximal effect.

Row | SMILES | Potency | cytotoxicity increase
1 | COC(=O)c1cccc(C(=O)OC)c1 | inactive and 24.5 µM (active) | 
2 | CC(=O)CC(=O)Nc1ccc2[nH]c(=O)[nH]c2c1 |  | -13.8% (inactive)
3 | CCC(C)(Oc1ccc(C2(c3ccc(OC(C)(CC)C(=O)O)cc3)CCCCC2)cc1)C(=O)O (stereo not given) |  | -5.58% [at 35.3 µM] (inactive)
4 | COc1ccc(CCN(C)CCCC(C#N)(c2ccc(OC)c(OC)c2)C(C)C)cc1OC (stereo not given) | 48.9 µM (active) | 
5 | Cc1cc(C2(c3cc(C)c(O)cc3C)OS(=O)(=O)c3ccccc32)c(C)cc1O | inactive | 
6 | CCN1CCCC1CNC(=O)c1cc(S(=O)(=O)CC)c(N)cc1OC (stereo not given) |  | 11.8% [at 35.3 µM] (inactive)
7 | OCCN1CCNCC1 |  | -16% (inactive)
8 | Cc1ccc(-c2cc(C(F)(F)F)nn2-c2ccc(S(N)(=O)=O)cc2)cc1 | 48.8 µM (active) and 49 µM (active) | 
9 | COc1ccc(Cc2cnc(N)nc2N)cc1OC |  | -23.4% [at 35.3 µM] (inactive)
10 | Clc1ccc2c(c1)C(N1CCNCC1)=Nc1ccccc1O2 | 49 µM (active) and 26.8 µM (active) | 
11 | NC(=Nc1ccccc1)Nc1ccccc1 |  | 2.79% [at 35.3 µM] (inactive)
12 | CC(C)C(=O)c1c(C(C)C)nn2ccccc12 |  | -15.6% [at 35.3 µM] (inactive)
13 | CC(C)(C)c1ccc(O)c(C(C)(C)C)c1 | 48.8 µM (active) and 43.6 µM (active) | 
14 | CN(C)c1ccc2nc3ccc(=[N+](C)C)cc-3sc2c1 | inactive | 
15 | CCn1cc(C(=O)O)c(=O)c2cc(F)c(N3CCNC(C)C3)c(F)c21 (stereo not given) |  | -0.609% [at 35.3 µM] (inactive)
16 | COc1ccc(COC(C)=O)cc1 | inactive | 
17 | CNCCC(Oc1ccc(C(F)(F)F)cc1)c1ccccc1 (stereo not given) | 48.4 µM (active) and 15.1 µM (active) | 
18 | C=CC(=O)OCCCCCCOC(=O)C=C | inactive and 54.9 µM (active) | 
19 | Nc1ccc(O)cc1 |  | 5.23% [at 35.3 µM] (inactive)
20 | COc1nc(C)nc(Cl)c1NC1=NCCN1 |  | -18.5% [at 35.3 µM] (inactive)

Row | SMILES | Potency | cytotoxicity increase
21 | [Cl][In]([Cl])[Cl] |  | -16.9% (inactive)
22 | CCN(CC)C(=O)Nc1ccc(OCC(O)CNC(C)(C)C)c(C(C)=O)c1 (stereo not given) |  | -14.2% [at 35.3 µM] (inactive)
23 | CC(C)(c1ccccc1)c1ccc(Nc2ccc(C(C)(C)c3ccccc3)cc2)cc1 | inactive | 
24 | CCOc1ccc2c(c1)C(C)=CC(C)(C)N2 |  | 14.9% (inactive)
25 | OCC(CO)N[C@H]1C[C@](O)(CO)[C@@H](O)[C@H](O)[C@H]1O |  | 1.65% [at 35.3 µM] (inactive)
26 | Cc1cccc2n[nH]nc12 |  | 3.91% (inactive)
27 | CC(C)(C)NCC(O)COc1ccccc1OCC1CCCO1 (stereo not given) |  | 7.89% [at 35.3 µM] (inactive)
28 | CC1=CC(=O)c2ccccc2C1=O | 43.6 µM (active) and 26.8 µM (active) | 
29 | CCCCC/C=C/CC1CC(=O)OC1=O (stereo not given) |  | 15.1% (inactive)
30 | NNCCc1ccccc1 |  | -12% [at 35.3 µM] (inactive)
31 | CC(=O)OCC1=C(C(=O)O)N2C(=O)[C@@H](NC(=O)Cc3cccs3)[C@H]2SC1 |  | -10.9% [at 35.3 µM] (inactive)
32 | BrC1CCC(Br)C(Br)CCC(Br)C(Br)CCC1Br (stereo not given) | inactive | 
33 | O=Nc1ccc(Nc2ccccc2)cc1 | 49.2 µM (active) and 49 µM (active) | 
34 | CCN(CC)c1ccc2c(C)cc(=O)oc2c1 | inactive | 
35 | Cc1cc(C(C)(C)C)c(O)c(C(C)(C)C)c1 | inactive | 
36 | COC(=O)/C=C/c1ccccc1 | inactive | 
37 | Cc1cccc([N+](=O)[O-])c1C(=O)O |  | 3.08% (inactive)
38 | CC1COc2c(N3CCN(C)CC3)c(F)cc3c(=O)c(C(=O)O)cn1c23 (stereo not given) |  | -3.12% [at 35.3 µM] (inactive)
39 | CC1COC(=O)O1 (stereo not given) | inactive and 43.6 µM (active) | 
40 | CCc1ccc(C(c2ccc(CC)cc2)C(Cl)Cl)cc1 | inactive | 
